What all share (experiment): log2 fold change, soluble protein after heating vs DMSO (PISA); higher = thermal stabilisation; K562 lysate, 10 uM; active = over 0.2 and 3.5 SD of the protein, either way, in both replicates (recomputed)
Compound in one test: C=CC(=O)N1CCC[C@@H](n2nc(-c3ccc(Oc4ccccc4)cc3)c3c(N)ncnc32)C1 [ibrutinib]
In outline:
(§1)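 K562 pellets were dounce-homogenised in PBS pH 7.4 containing 1 mM MgCl2, and the crude extract, at 1 mg/mL protein, was exposed to 10 μM compound for 30 min. Aliquots were heated for 3 min across 48°C-58°C, pooled, brought to 0.5% NP-40 at 4°C and spun at 21,000xg for 90 min, with the supernatant taken as soluble protein. TMTpro 16plex LC-MS/MS with equalised channel sums quantified that protein. Values are log-two fold changes in thermal stability relative to solvent controls, taken from duplicates.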

Compound in another test: CCN(CCCOc1ccc2c(Nc3cc(CC(=O)Nc4cccc(F)c4)[nH]n3)ncnc2c1)CCOP(=O)(O)O [barasertib]
In outline:
as §1

Compound in test [1]: CC(=O)c1cnc2ccc(-c3cc(Cl)c(O)c(Cl)c3)nc2c1N[C@H]1CC[C@H](CN(C)C)CC1
The gist of the method:
as §1

Compound in the next test: CC(C)(C)Cn1c(N)nc2ccc(-c3[nH]c(C(C)(C)C)nc3-c3ccc(F)cc3)nc21 [ralimetinib]
In outline:
as §1

Compound in test [2]: CC(C)(O)CC(=O)NCCn1ccc2ncnc(Nc3ccc(Oc4cccc(C(F)(F)F)c4)c(Cl)c3)c21
In outline:
as §1

Compound in test [3]: CC1=C(C(CC(=O)N1)C2=CC=C(C=C2)C(F)(F)F)C(=O)NC3=C(C=C4C(=C3)C=NN4)F
In outline: as §1

Compound in test [4]: CC1=C(C2=C(C=C1)C(=O)C3=CC=CC=C3N2CCCN)C
The gist of the method: as §1

Compound in test [5]: CC1=C(C=C(C=C1)NC(=O)C2=CC(=CC=C2)C(C)(C)C#N)NC3=CC4=C(C=C3)N=CN(C4=O)C
In outline: as §1

Compound in test [6]: CC1=C(C=C(C=C1)NC(=O)C2=CC(=CC=C2)N(C)C)NC(=O)C3=CC=C(C=C3)O
The gist of the method:
as §1

Compound in test [7]: CC1=CC=C(C=C1)SC2=C3C=C(SC3=CN=C2)C(=O)N
In outline: as §1

Compound in a further test: CCCS(=O)(=O)Nc1ccc(F)c(C(=O)c2c[nH]c3ncc(-c4ccc(Cl)cc4)cc23)c1F [vemurafenib]
In outline:
as §1

Compound in test [8]: CCCS(=O)(=O)Nc1ccc(F)c(C(=O)c2c[nH]c3ncc(Cl)cc23)c1F
In outline:
as §1

Compound in test [9]: CC[C@@H]1C(=O)N(C)c2cnc(Nc3ccc(C(=O)NC4CCN(C)CC4)cc3OC)nc2N1C1CCCC1
The gist of the method: as §1

Compound in another test: CC[C@@H]1C(=O)N(C)c2cnc(Nc3ccc(C(=O)N[C@H]4CC[C@H](N5CCN(CC6CC6)CC5)CC4)cc3OC)nc2N1C(C)C [volasertib]
The gist of the method:
as §1

Compound in test [10]: CCn1c(C(=O)N(C2CC2)C2CC2)cc2c3c(ncn3C)c(Nc3cc(C)n(C)n3)nc21
In outline: as §1

Compound in test [11]: CCn1cc(-c2ccnc3[nH]c(-c4cccc(CN(C)C)c4)cc23)c(-c2ccc(NC(=O)N(C)C)cc2)n1
The gist of the method: as §1

Compound in test [12]: CN1CCC(CNc2ccc3ncc(-c4cccc(OC(F)(F)F)c4)n3n2)CC1
In outline: as §1

Compound in a further test: CN1CCN(CCOc2cc(OC3CCOCC3)c3c(Nc4c(Cl)ccc5c4OCO5)ncnc3c2)CC1 [saracatinib]
In outline:
as §1

Compound in the next test: CN1CCN(c2nc(C3=C(c4c[nH]c5ccccc45)C(=O)NC3=O)c3ccccc3n2)CC1 [sotrastaurin]
The gist of the method: as §1

Compound in test [13]: CC(C)C1=C2N=C(C=C(N2N=C1)NCC3=CC=CC=C3)NCCCCCCN
The gist of the method: as §1

Of roughly 8,800 targets only a part is listed; those with a hit were picked by preference. About 0.5% of all pairs of compound and target were hits. A number with no mark means an inactive call.

UniProt O60906, sequence (O60906 whole entry, looked up): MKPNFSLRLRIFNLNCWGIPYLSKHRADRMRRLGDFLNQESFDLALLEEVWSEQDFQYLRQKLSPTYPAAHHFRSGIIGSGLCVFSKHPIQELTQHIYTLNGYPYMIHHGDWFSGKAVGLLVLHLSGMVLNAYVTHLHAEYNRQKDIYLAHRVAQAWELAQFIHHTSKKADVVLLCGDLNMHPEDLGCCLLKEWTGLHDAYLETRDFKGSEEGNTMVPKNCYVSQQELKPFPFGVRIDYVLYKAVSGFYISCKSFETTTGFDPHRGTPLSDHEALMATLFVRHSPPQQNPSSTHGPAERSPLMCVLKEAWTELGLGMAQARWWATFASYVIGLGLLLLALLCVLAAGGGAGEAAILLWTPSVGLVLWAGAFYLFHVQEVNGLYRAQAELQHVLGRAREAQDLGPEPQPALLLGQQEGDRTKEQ
UniProt Q96CQ1, sequence (Q96CQ1 whole entry, looked up): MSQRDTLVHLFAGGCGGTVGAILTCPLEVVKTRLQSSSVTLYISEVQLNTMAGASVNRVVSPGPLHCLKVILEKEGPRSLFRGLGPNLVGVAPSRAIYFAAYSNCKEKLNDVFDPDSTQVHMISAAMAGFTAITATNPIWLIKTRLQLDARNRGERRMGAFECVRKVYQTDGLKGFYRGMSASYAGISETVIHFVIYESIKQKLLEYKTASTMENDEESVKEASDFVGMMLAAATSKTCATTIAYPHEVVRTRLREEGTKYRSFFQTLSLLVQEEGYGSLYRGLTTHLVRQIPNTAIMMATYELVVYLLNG
UniProt Q96BI1, sequence (Q96BI1 whole entry, looked up): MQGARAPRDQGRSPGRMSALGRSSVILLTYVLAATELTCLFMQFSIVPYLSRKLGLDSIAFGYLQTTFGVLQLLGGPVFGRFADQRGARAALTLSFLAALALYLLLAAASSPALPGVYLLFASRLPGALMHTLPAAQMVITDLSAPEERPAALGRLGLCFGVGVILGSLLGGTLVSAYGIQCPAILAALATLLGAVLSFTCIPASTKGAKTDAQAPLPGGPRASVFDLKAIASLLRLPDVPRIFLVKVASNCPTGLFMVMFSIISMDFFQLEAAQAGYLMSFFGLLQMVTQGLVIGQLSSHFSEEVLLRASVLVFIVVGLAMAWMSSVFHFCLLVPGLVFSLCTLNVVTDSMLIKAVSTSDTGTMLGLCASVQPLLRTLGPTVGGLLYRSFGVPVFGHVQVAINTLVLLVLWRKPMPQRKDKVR
UniProt Q96H72, sequence (Q96H72 whole entry, looked up): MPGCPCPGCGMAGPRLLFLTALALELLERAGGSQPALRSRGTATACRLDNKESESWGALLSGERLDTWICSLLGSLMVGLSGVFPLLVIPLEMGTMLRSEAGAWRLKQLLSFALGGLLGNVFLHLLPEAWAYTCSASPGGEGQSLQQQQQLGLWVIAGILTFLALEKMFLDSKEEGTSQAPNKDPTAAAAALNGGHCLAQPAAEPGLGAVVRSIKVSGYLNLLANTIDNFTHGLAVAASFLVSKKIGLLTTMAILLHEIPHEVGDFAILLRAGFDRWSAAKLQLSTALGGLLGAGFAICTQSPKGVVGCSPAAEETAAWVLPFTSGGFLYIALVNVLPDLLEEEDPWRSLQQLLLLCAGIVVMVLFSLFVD
UniProt Q15544, sequence (Q15544 whole entry, looked up): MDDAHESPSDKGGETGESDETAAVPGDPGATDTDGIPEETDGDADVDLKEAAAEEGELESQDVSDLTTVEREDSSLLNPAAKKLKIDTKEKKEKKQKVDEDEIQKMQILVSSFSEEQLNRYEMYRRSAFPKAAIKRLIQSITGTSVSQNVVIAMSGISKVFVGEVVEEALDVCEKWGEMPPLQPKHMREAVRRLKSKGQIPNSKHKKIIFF
UniProt O75182, sequence (O75182 whole entry, looked up): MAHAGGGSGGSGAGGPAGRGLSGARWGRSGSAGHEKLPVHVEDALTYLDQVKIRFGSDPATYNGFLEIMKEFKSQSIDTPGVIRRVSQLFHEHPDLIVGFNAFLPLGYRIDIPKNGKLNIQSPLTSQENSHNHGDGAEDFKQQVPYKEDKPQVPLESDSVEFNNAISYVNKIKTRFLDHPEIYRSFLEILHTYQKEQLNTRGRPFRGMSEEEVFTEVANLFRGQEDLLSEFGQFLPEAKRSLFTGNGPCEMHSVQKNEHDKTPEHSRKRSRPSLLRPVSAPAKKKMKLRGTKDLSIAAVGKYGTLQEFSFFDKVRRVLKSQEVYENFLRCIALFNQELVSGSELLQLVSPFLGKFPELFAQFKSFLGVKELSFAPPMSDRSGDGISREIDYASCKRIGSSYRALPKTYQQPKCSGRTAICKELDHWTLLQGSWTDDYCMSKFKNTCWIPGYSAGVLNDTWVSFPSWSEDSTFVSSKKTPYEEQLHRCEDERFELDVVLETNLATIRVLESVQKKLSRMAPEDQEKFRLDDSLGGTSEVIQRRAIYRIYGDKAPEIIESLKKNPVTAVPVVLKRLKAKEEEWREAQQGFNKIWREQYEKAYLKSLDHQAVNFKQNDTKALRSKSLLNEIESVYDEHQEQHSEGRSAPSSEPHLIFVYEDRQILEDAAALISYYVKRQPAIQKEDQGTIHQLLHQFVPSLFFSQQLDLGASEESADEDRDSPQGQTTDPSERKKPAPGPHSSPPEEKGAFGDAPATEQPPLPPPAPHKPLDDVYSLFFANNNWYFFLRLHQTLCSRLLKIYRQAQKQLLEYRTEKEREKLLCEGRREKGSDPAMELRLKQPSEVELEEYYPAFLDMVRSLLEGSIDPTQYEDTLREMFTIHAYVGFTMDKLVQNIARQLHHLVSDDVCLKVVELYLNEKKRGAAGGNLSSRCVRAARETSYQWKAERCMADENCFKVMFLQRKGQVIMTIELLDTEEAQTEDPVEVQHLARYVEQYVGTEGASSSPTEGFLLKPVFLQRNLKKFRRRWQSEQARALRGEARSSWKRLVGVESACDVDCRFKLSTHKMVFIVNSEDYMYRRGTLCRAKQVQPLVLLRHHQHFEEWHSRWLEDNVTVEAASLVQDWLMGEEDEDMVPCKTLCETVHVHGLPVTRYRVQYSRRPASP
UniProt Q9P289, sequence (Q9P289 whole entry, looked up): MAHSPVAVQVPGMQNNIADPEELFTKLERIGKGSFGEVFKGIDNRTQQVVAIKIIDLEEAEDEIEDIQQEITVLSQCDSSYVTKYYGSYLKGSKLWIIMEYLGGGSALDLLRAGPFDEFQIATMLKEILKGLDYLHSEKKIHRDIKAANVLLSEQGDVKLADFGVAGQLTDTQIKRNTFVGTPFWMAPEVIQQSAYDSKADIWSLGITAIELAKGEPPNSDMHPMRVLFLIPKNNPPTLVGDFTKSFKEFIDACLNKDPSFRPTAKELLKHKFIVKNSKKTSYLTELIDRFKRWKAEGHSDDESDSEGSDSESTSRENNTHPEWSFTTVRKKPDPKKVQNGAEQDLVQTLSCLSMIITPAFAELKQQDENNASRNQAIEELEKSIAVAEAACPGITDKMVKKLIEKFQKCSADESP
UniProt P49675, sequence (P49675 whole entry, looked up): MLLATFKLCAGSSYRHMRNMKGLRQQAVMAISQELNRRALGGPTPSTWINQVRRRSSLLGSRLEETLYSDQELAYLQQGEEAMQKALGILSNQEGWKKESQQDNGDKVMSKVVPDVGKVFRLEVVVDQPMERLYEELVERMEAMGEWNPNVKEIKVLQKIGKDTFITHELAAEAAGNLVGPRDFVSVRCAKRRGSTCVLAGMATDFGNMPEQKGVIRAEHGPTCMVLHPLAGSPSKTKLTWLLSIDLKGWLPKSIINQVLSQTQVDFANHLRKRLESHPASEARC
UniProt Q15506, sequence (Q15506 whole entry, looked up): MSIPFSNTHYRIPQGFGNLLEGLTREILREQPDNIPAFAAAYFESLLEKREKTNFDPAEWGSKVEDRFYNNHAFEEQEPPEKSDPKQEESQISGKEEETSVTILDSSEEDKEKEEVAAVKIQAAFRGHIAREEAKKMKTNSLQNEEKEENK
UniProt Q9UL54, sequence (Q9UL54 whole entry, looked up): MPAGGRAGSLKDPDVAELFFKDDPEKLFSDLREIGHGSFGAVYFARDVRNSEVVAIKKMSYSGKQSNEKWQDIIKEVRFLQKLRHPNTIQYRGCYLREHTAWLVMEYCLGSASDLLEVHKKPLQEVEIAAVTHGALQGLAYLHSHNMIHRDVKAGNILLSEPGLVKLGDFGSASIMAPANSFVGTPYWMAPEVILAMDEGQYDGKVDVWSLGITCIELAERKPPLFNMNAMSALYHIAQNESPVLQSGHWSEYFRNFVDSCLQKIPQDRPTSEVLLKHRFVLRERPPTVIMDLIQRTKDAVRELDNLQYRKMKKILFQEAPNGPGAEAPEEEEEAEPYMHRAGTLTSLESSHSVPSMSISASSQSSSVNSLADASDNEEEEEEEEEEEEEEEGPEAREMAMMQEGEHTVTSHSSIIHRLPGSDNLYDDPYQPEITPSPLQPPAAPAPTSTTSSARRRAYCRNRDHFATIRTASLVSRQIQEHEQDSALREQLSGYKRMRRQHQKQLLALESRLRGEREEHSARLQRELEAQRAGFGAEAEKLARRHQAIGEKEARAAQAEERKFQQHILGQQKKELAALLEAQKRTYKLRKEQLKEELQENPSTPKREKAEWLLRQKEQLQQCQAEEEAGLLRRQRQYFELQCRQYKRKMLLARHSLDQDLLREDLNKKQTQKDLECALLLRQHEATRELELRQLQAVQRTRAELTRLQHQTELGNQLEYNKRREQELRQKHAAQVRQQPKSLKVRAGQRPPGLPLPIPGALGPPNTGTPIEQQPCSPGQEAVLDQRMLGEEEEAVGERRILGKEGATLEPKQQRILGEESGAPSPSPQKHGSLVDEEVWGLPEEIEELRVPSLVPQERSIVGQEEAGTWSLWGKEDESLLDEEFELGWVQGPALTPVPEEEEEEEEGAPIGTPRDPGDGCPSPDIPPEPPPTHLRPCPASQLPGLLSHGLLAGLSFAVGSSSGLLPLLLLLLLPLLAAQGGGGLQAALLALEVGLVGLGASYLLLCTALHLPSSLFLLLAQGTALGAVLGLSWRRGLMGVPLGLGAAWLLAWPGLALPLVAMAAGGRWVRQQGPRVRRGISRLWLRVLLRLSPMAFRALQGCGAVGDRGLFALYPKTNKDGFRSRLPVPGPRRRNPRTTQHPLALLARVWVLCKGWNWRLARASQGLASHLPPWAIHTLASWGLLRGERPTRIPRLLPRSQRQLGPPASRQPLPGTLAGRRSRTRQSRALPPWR

Consider SMC4 (UniProt C9JJ64), for which the log2 fold change in the test with ibrutinib is -0.146; with barasertib, 0.152.
In the case of TAF11 (UniProt Q15544), the log2 fold change was -0.013 in [1]; 0.027 with ralimetinib; 0.008 in [2]; 0.015 in [3]; 0.115 in test [4]; 0.052 in test [5]. Besides, the log2 fold change in [6] is 0.072; in [7] it was -0.114; with vemurafenib, -0.055; in [8], 0.166; in test [9] it was 0.14; in the test with volasertib, 0.037. Further, the log2 fold change in test [10] was 0.086; in [11], -0.028; in [12], 0.086; in the test with saracatinib it was -0.021; with sotrastaurin it was 0.026.
Consider SLC22A18 (UniProt Q96BI1), for which the log2 fold change with ibrutinib is 0.099; in test [1], -0.047; in [13], 0.049; in test [5], 0.02; in test [7], 0.011; with vemurafenib, 0.026. In addition, the log2 fold change is 0.046 in test [8]; -0.059 with barasertib; 0.044 in [9]; 0.08 with volasertib; 0.026 in [11]; -0.032 in [12]. Besides, the log2 fold change in the test with sotrastaurin was 0.073.
As for TAOK2 isoform 2 (UniProt Q9UL54), the log2 fold change in test [3] was 0.034.
For SIN3B (UniProt O75182), the log2 fold change in test [3] is 0.19; in [5] it was 1.04; with vemurafenib, -0.042; in test [9] it was -0.092; in test [11], -0.061; in test [12] it was 0.267. Besides, the log2 fold change in the test with sotrastaurin is -0.099.
In the case of SLC39A13 (UniProt Q96H72), the log2 fold change was 0.004 with ralimetinib; -0.137 in [2]; -0.003 in test [13]; 0.25 in test [6]; 0.035 in test [10].
For SMPD2 (UniProt O60906), the log2 fold change is 0.01 in test [1]; -0.03 with ralimetinib; 0.067 in [2]; 0.388 in test [13]; 0.077 in test [4]; -0.113 in test [6]. In addition, the log2 fold change in test [7] is 0.058; in test [8], 0.179; in test [9] it was 0.051; in the test with volasertib, 0.032; in test [10] it was -0.017; in test [11], -0.003. The log2 fold change in test [12] is -0.104; with saracatinib it was 0.018.
Take STK26 isoform 3 (UniProt Q9P289): the log2 fold change in test [4] is -0.157; in [5], -0.146; in test [9] it was 0.189; with saracatinib, -0.046; with sotrastaurin, -0.119.
Consider SNRPD2 (UniProt K7EJB5), for which the log2 fold change in test [1] is -0.004; with ralimetinib, 0.142; in test [2], -0.075; in [13], 0.014; in test [3], 0.052; in [4], -0.022. The log2 fold change was -0.011 in test [5]; 0.069 in test [6]; -0.01 in [7]; 0.061 with vemurafenib; -0.029 in [8]; -0.085 in test [9]. Also, the log2 fold change in the test with volasertib was 0.026; in test [10] it was 0.112; in the test with saracatinib, -0.049; with sotrastaurin it was 0.112.
For STAR (UniProt P49675), the log2 fold change is -0.139 with ralimetinib; 0.02 in [2]; 0.073 in test [13]; -0.027 in test [3]; -0.052 in test [4]; -0.049 in [5]. Further, the log2 fold change in test [6] is -0.039; with vemurafenib it was 0.02; in test [9], 0.074; in [10] it was 0.008; in test [11] it was 0.043; in test [12], -0.03. Moreover, the log2 fold change in the test with saracatinib was 0.006; in the test with sotrastaurin, 0.061.
As for SPA17 (UniProt Q15506), the log2 fold change with ibrutinib is 0.056; in test [1] it was 0.028; in the test with ralimetinib it was 0.006; in test [2], -0.098; in test [4] it was 0.051; in test [5], -0.053. In addition, the log2 fold change in [6] is 0.026; in [7], -0.058; in the test with vemurafenib, -0.013; in test [8], -0.004; with barasertib it was 0.021; in test [9] it was 0.005. For the same target, the log2 fold change with volasertib was 0.09; in test [10], 0.022; in test [11], -0.639 (active); in test [12], 0.245; in the test with saracatinib, 0.004; with sotrastaurin, 0.021.
With SLC25A36 (UniProt Q96CQ1), the log2 fold change was -0.012 in test [1]; 0.142 with ralimetinib; -0.048 in test [2]; 0.1 in test [13]; 0.044 in test [3]; -0.16 in test [4]. For the same target, the log2 fold change in test [5] is 0.011; in test [6], 0.027; in test [7], 0.013; with vemurafenib it was -0.272; in test [8], 0.007; in test [9] it was 0.113. Also, the log2 fold change in the test with volasertib was -0.045; in [10], 0.039; in [11], -0.016; in test [12], 0.035; in the test with saracatinib, -0.001; with sotrastaurin, -0.055.

Values taken from the supplement of paper PMC10849652.
